Out of some 69,000 compounds screened, about 8,600 (12%) showed an effect of 50% or more. For the sample, strong results were picked, then their nearest neighbours and some compounds at random.

The assay concerns Plasmodium berghei. Kind of assay: Screen against P. berghei liver stage (PbLuc), transformed with Luciferase, at 10uM. It counts as functional, HepG2. To be noted: tested at 10 uM.
Turning to `Cc1ncoc1C(=O)N1CC[C@@]2(C[C@H](NS(C)(=O)=O)CCO2)C1`, the INHIBITION was determined as 35.7%. Then `NC(=O)c1c(NC(=O)CCCC(=O)O)sc2c1CCc1ccccc1-2`, with 33%. On to `Cc1nn(C)cc1Cn1c(=O)cnc2ccccc21`, for which the INHIBITION amounted to 43.4%.

`CN(C)CCOCc1nnc2n1CCN(Cc1ccc(F)cc1)CC2`: the INHIBITION is listed as 69.8%. For `CC1(C)CN(Cc2ccncc2)CCS1(=O)=O` the value was 21.9%.

In the case of `CCc1cnc(C)nc1N1CCS(=O)(=O)CC1`, the INHIBITION was 57.3%. Consider `CC(C)c1nccc(-c2nccn2CCN(C)S(C)(=O)=O)n1`, for which the INHIBITION stood at -21.9%. For `C=C(Cl)CN(C)C1CCN(CCc2ccccn2)CC1` the value was 35.9%. Take `CC(C)OCc1ncn2c1CN(Cc1nccs1)CCC2`: the INHIBITION is reported as 46.2%. For `CNc1cccc(CC2COCCN(C(=O)c3cnn(C)c3)C2)n1` (stereo not drawn) the value was 27.15%; for `c1cnc(N2CCO[C@H]3CN(Cc4cc[nH]n4)C[C@H]32)cn1`, -15.3%. Then `CSc1ccc(NC(=O)Nc2ccc3c(c2)N(S(C)(=O)=O)CC3)cc1`, with 49%; and `O=C1CCCc2[nH]c(=O)c(C(=O)N3CCc4ccccc4C3)cc21`, with 14.1%. Turning to `CN(C)CC(=O)N1CCC2(CC(=O)N(c3cccc(C#N)c3)C2)C1` (stereo not drawn), the INHIBITION is given as 53.5%. For `Cc1cc(C)n(-c2ccc(CNCc3cccc(C#N)c3)cn2)n1`, the INHIBITION is given as -12.63%. For `COc1cccc(CSC=C2Nc3ccccc3S(=O)(=O)N2)c1`, the INHIBITION is listed as 27.7%.

`Cc1nc(C)n(CC2CCCN2Cc2nc(-c3ccccn3)no2)n1` (stereo not drawn): the INHIBITION is reported as 32.7%. Regarding `Cc1ncc2c(n1)CN(CC(=O)Nc1nccs1)CC2`, the INHIBITION was 1.78%.

Turning to `CC1CNC(=O)CCN1Cc1cc(O)c2cccc(F)c2n1` (stereo not drawn), the INHIBITION stood at 51.2%. For `CCc1nnc(CN(CC)C(=O)C2CC(=O)N(Cc3cccnc3)C2)o1` (stereo not drawn) the value was 23.5%.

Take `COc1ccc(C(=O)N2CCCCC2c2ccccn2)c(OC)n1` (stereo not drawn): the INHIBITION came out at 53.2%.

As for `COc1nc2ccccc2cc1CN1CCC(CNS(C)(=O)=O)C1` (stereo not drawn), the INHIBITION is 7.15%. `CC(Cc1c(F)cccc1F)NC(=O)Nc1cnn(CC(N)=O)c1` (stereo not drawn): the INHIBITION is 31.1%. `CCN1CCC(CNC(=O)C2(c3cccc(C)c3)CC2)C1` (stereo not drawn): the INHIBITION is 37%. Then `Cc1cnc2[nH]c(C(F)(F)F)c(CN3CCSCC3)c2c1`, with 21.1%.

As to `O=C(NCCCO)c1cc(-c2cc[nH]n2)n2ccccc12`, the INHIBITION is recorded as 15.4%. For `CCn1cc(Cl)c(C(=O)NCc2cnn(C)c2)n1` the value was 3.46%. Then `Cn1ccc(C(=O)N2CCC[C@]3(C[C@@H](OCc4ccccn4)CO3)C2)n1`, with 40.9%.

On to `CCS(=O)(=O)c1ccccc1N1CCC(N)CC1`, for which the INHIBITION was found to be 31.8%. For the compound `O=S(=O)(CCCN1CCCC(Cn2cncn2)C1)c1ccccc1` (stereo not drawn), the INHIBITION came out at 7.67%. Then `COc1cccc(CC(=O)N2CCC(Cc3nnc(SC)n3C)CC2)c1`, with 31.3%; and `c1c(CN2CCCC2)nc2n1CCN(C1CCOCC1)C2`, with 54.4%; and `CCN1CCN(C(=O)c2scnc2C)CC1`, with 26.4%. Then `Cc1nn(C)c(C)c1C1CCCN1C(=O)CCc1ccco1` (stereo not drawn), with -37.7%; and `COCCNc1ccccc1CNC(=O)C1CCCOC1` (stereo not drawn), with 35.1%.

For `Cc1cc(Nc2ncccn2)nc(C2CCCN(CCO)C2)n1` (stereo not drawn), the INHIBITION turned out to be -3.94%. On to `c1coc(CN2C[C@@H]3OCCN(CC4CCCO4)[C@@H]3C2)c1` (stereo partly drawn), for which the INHIBITION worked out at 41.6%. Consider `N#Cc1cccc(N2CCOC3(CNCCOC3)C2)n1` (stereo not drawn), for which the INHIBITION is 32.7%.

Regarding `CN(Cc1c(F)cccc1Cl)C(=O)Cn1cnc(C#N)n1`, the INHIBITION is 28.7%. Then `CN1CCCCC1CCC(=O)NCCCn1nccc1C1CC1` (stereo not drawn), with 47.7%; and `O=C(NCC(F)(F)F)c1ccncc1`, with -6.67%; and `Cc1sc(Br)cc1S(=O)(=O)NCCCN`, with 8.08%. Then `O=C(O)c1ccccc1-c1ccc(CN2CCC(CO)CC2)cn1`, with 9.98%. Then `Cc1noc(C)c1CN1CCOC(CNc2cccnn2)C1` (stereo not drawn), with -7.35%; and `CS(=O)(=O)c1cn[nH]c1C1CCCCN1C(=O)c1cnccn1` (stereo not drawn), with -21.4%.

In the case of `CN(C)C[C@@H]1OC[C@H]2CN(Cc3ccoc3)CC[C@H]21`, the INHIBITION was -87.7%. For `Cc1ccoc1C(=O)N(CCN(C)C)Cc1ccccn1` the value was -31.4%. Then `CCNC(=O)[C@@H]1C[C@@H](N)CN1C(=O)C1(c2ccc(OC)cc2)CCCC1`, with 9.55%. Take `CC(C)N1[C@H](Cn2cncn2)C[C@@H]2CN(Cc3ccsc3)CC[C@@H]21`: the INHIBITION came to 47.5%. With `Cc1cc(COC(=O)[C@@H]2Cc3ccccc3CN2S(C)(=O)=O)no1`, the INHIBITION was found to be 5.91%. Then `C=C/C=c1\c(=C/C)oc2c(NCc3ccccc3)ncnc12`, with 60.3%; and `OCCOc1ccc(NCc2cccc3cn[nH]c23)cn1`, with -1.45%. Then `NC(=O)CSCC(=O)NCC1CCCC1`, with 50.4%.

Take `CCOCCN1CCN(CCC(=O)N2CCCCC2)CC1C` (stereo not drawn): the INHIBITION stood at -10.1%.

`CC(C)N1CCN(C(=O)c2ccc(Cn3ccccc3=O)o2)CC1`: the INHIBITION is recorded as 14.115%.

Consider `O=C(Nc1cnccn1)[C@@H]1CC[C@@H]2[C@@H](CCN2Cc2nccs2)O1`, for which the INHIBITION turned out to be 43.4%. Then `Cc1ncsc1CN1C[C@@H]2COC[C@]2(C(=O)NC2CC(F)(F)C2)C1`, with 32.1%; and `Cc1ncsc1CCN(C)C(=O)CN1CC2(CCNCC2)OC1=O`, with -5.52%. Then `Cc1[nH]ncc1C(=O)N1CCCC(c2ccn[nH]2)C1` (stereo not drawn), with 23.5%.

Turning to `Cn1cc(Br)c(=O)c(NS(=O)(=O)c2ccccc2F)c1`, the INHIBITION was -1.38%. Turning to `O=C(c1ccsc1)N1CCC(Nc2cccnn2)CC1`, the INHIBITION is on record as -85%. Then `OCCN(Cc1ccno1)Cc1cc(Br)ccc1F`, with 25.3%; and `Cc1cnc(C(=O)NC(COCC(C)C)c2ccco2)cn1` (stereo not drawn), with 36.1%; and `CSCC(CCO)NC(=O)Nc1cccc(Br)c1C` (stereo not drawn), with 36.8%. Consider `O=C(c1cnccn1)N1CCN(Cc2csc(-c3ccccc3)n2)CC1`, for which the INHIBITION came out at 59.4%. For `COC(=O)c1cccn1C1CCN(CC(=O)NC2CCCCC2)CC1` the value was 43.7%; for `O=C(O)[C@@H]1CN(C2CCOCC2)C[C@H]1C1CC1`, 25.1%.

Turning to `O=C(CCN1CCCCO1)N1CCC(CO)(Cc2ccccc2)CC1`, the INHIBITION is -9.44%. On to `CCOCCN(C)C(=O)Nc1cccc2c1CCN(CC)C2`, for which the INHIBITION was 3.48%. For the compound `COc1ncccc1CN1C[C@H]2CCN(c3ncccn3)C[C@H]2C1`, the INHIBITION is recorded as 56.4%. As to `CC(=O)N1C[C@@H]2CN(S(=O)(=O)C3CC3)CCO[C@@H]2C1`, the INHIBITION came out at 6.79%. As for `CC(=O)N1CCOC(c2c(C(=O)NC(C)(C)C)sc3ccccc23)C1` (stereo not drawn), the INHIBITION is -84.7%. Take `Cn1nc(CNC(=O)CC#N)c2c1CN(CC1CC1)CC2`: the INHIBITION stood at 16.9%.

For the compound `CCC(c1ccccc1)N1CCN(CCO)CC1` (stereo not drawn), the INHIBITION was found to be 52.1%. As for `O=C(CCc1cn[nH]c1)N1C[C@@H](CN2CCCCCC2)[C@@H](CO)C1`, the INHIBITION worked out at 36.6%.

`Cc1noc(C2CCC3(CCN(C(=O)c4ccn(C)n4)CC3)O2)n1` (stereo not drawn): the INHIBITION is reported as -0.371%. Take `CC(C)c1ccc(-c2nonc2N)cc1`: the INHIBITION is on record as -15.2%. As for `CCCC(=O)Nc1cc2c(cc1OC)NC(=O)CC2c1ccc(CC)o1` (stereo not drawn), the INHIBITION was determined as 49.6%. Then `COc1ccc(C(C)Nc2ncc(C(N)=O)cc2Cl)cc1OC` (stereo not drawn), with -59.5%; and `Cc1cc(CN2C[C@@H](C)[C@@]3(CCN(C)C3=O)C2)oc1C`, with 65.9%; and `CN(C)CC1CSCCCN1C(=O)c1ccsc1` (stereo not drawn), with -26.3%. Turning to `Cc1cccc(-n2cnnc2CCCN2CCOCC2)c1`, the INHIBITION is 34.4%. With `COc1c(CNCc2ccc(OCC(N)=O)cc2)c(C)nn1C`, the INHIBITION was determined as 35.9%.

Take `Cc1cc(-c2nccs2)nc(C2CCN(Cc3cccs3)CC2)n1`: the INHIBITION is on record as 50.8%. Then `COCCN(Cc1cnn(C)c1)C(=O)C1CCN(C2CCCCC2)CC1`, with 36.7%.

For the compound `Cc1cc(C)n(CC2CCCN2C(=O)c2ccc3c(c2)OCO3)n1` (stereo not drawn), the INHIBITION was 52.1%. For `CN(C)c1ncc(C2Nc3ccccc3C3=NCCCN32)cn1` (stereo not drawn) the value was 9.93%; for `O=C(C1CC1)N1CC2(CCNCC2)c2cc(F)ccc21`, -12.2%.

As to `COc1ccc(CNCC2(COc3cccnc3)C[C@@H](O)[C@@H](O)C2)cc1` (stereo partly drawn), the INHIBITION amounted to 25.3%. For `COCCCNC(=O)CN(C)C(=O)c1ccc(OC)cc1O` the value was 7.925%. Regarding `O=C(Nc1ccccc1)C1=CC2(CCNCC2)c2ccccc21`, the INHIBITION stood at 48.2%.

In the case of `COc1ccc(OC)c([C@@H]2N[C@H](c3nccs3)Cc3ccsc32)c1`, the INHIBITION amounted to 43.4%.

`Cc1cc2nc(C(C)C)cc(N(C)CC3CCCN(CCO)C3)n2n1` (stereo not drawn): the INHIBITION turned out to be 58.5%. In the case of `Cc1ccc(CN2CC[C@H]3[C@H](CO[C@H]3CN(C)C)C2)o1`, the INHIBITION came to 13.1%. Take `CN(C)C(=O)N[C@@H]1CN(S(C)(=O)=O)[C@@H]2CCCO[C@@H]21`: the INHIBITION turned out to be 60%. Take `Cc1nn(C)cc1-c1ccnc(N(C)Cc2cnn(C)c2)n1`: the INHIBITION is 74.5%.

With `O=C(NCC(CO)Cc1cccc(OC(F)(F)F)c1)c1cnccn1` (stereo not drawn), the INHIBITION is reported as 30.8%. Then `CCc1nc(C(=O)N2CCCC2)nn1-c1c(Cl)cccc1Cl`, with 48.4%. For `COCc1cncc2c1CCN(C(=O)c1ccc(C)o1)C2` the value was 7.11%; for `Cn1nc(C2CN(S(C)(=O)=O)C2)c2nccnc21`, 35.2%; for `O=c1ccc2c([nH]1)CCC(NCc1ccncc1)C2` (stereo not drawn), 11.5%. As to `Cc1cc(C)c(CNC(=O)NCC2CCCOC2)c(=O)[nH]1` (stereo not drawn), the INHIBITION turned out to be 27.5%. As to `O[C@H]1CN(CCCOc2ccccc2F)CC[C@@]12CCCO2`, the INHIBITION is listed as 6.485%.

The record behind these values is ChEMBL document CHEMBL4513216, “Probing the Open Global Health Chemical Diversity Library for Multistage-Active Starting Points for Next-Generation Antimalarials” (ACS Infect Dis, 2020).
